This is an account of results in PubChem BioAssay.

As a reminder, the inhibition is the change of the read-out against control, counted positive when it falls.

In assay [1] the test system is TRPC4 beta (transient receptor potential cation channel C4), mouse. The experiment in a line: activators of mouse TRPC4 channel, confirmation, cell-based, Fluo4 calcium, HEK293 TRPC4beta/mu-opioid, duplicates, 10 µM (AID 2426;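 active means fluorescence ratio normalized to control raised more than 50% in primary screen plus both repeat runs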;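 on activation: percent rise of integrated ratio over buffer wells lacking compound which define 0%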). To be noted: Fluo4 calcium fluorescence, at 10 µM; active compounds read high.
The test system of assay [2] is transient receptor potential cation channel C4 beta (TRPC4), mouse. The experiment in a line: activators of mouse TRPC4 channel, confirmation, cell-based, second round, Fluo4, HEK293 TRPC4beta/mu-opioid, 1 µM (AID 2461;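 active means primary screen active and over 50% activation in each of two duplicate runs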). To be noted: Fluo4 calcium fluorescence, at 1 µM; active compounds read high.
Assay [3] relates to TRPC4 (transient receptor potential cation channel C4 beta), mouse. Description: positive allosteric modulators of mouse TRPC4, confirmation, cell-based, second round, Fluo-4, HEK293 TRPC4beta/mu-opioid, 1 µM (AID 2554;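 active means primary screen hit whose fluorescence ratio, in both repeats, exceeds the weak agonist control mean by 3 SD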). To be noted: DAMGO EC20, Fluo-4 calcium flux, at 1 µM; active compounds read high. On the technique in general: A change in cytosolic calcium serves as a functional read-out for many receptors and channels.

The test system of assay [4] is TRPC4 beta (transient receptor potential cation channel C4), mouse. Description: positive allosteric modulators of mouse TRPC4, confirmation, cell-based, Fluo-4, HEK293 TRPC4beta/mu-opioid (AID 2555;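 active means primary screen hit whose calcium fluorescence ratio, in both repeats, exceeds the weak agonist control mean by 3 SD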). To be noted: DAMGO EC20, Fluo-4 calcium flux, at 10 µM; active compounds read high.
Assay [5] has as its target Short transient receptor potential channel 4 (Mus musculus) (UniProt Q9QUQ5). The experiment in a line: inhibitors of mouse TRPC4 channel, confirmation, cell-based, Fluo4, HEK293 TRPC4beta/mu-opioid (AID 2636;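 active means calcium signal cut by more than 3 SD below the full-agonist control yet still positive, in both repeats and the earlier primary screen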). To be noted: DAMGO, Fluo4 calcium flux, at 10 µM; active compounds read high.
Assay [6] has the same target. The experiment in a line: inhibitors of mouse TRPC4 channel, confirmation, cell-based, second round, Fluo4, HEK293 TRPC4beta/mu-opioid, 1 µM (AID 2637;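 active means calcium signal ratio cut to more than 3 SD under the fully stimulated control mean yet still positive, in both repeats and the primary screen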;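 on inhibition: percent of integrated ratio relative to wells lacking test compound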). To be noted: Fluo4 calcium flux, DAMGO, at 1 µM; active compounds read high.
For assay [7] the target is unchanged. Description: TRPC4 positive allosteric modulators, dose response, cell-based, HEK293 TRPC4/mu-opioid, Fluo-4 calcium, EC20 DAMGO (AID 434941;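 active means earlier screen potentiator hit that boosts the TRPC4 ion channel at some dose, with a dose response; inactive means no potentiation, no dose response, or not a prior hit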;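 further: calcium entry triggered by an EC20 dose of DAMGO at the co-expressed mu-opioid receptor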).
Assay [8] concerns the target Short transient receptor potential channel 6 (Mus musculus) (UniProt Q61143). The experiment in a line: inhibition of mouse TRPC6 channel, confirmation, selectivity assay for TRPC4 inhibitor project, cell-based, HEK293, membrane potential dye, duplicate (AID 434948;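 active means active in primary screen and both duplicates, each dropping signal beyond three positive-control SD with fluorescence still positive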). To be noted: HEK293 TRPC6, membrane potential dye fluorescence, at 10 µM, stimulated with maximal-effect acetylcholine; active compounds read high.

Assay [9] has the same target. Description: activation of mouse TRPC6 channel, confirmation, selectivity assay for TRPC4 activator project, cell-based, HEK293, membrane potential dye, duplicate (AID 434950;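 active means membrane potential signal rise above negative control mean plus 3 SD in both duplicates, also active in the earlier TRPC4 screen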;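 on activation: 0% = buffer only wells and 100% = acetylcholine maximal-effect wells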). To be noted: HEK293 TRPC6, membrane potential fluorescence, at 10 µM; active compounds read high.
Assay [10] shares this target. The experiment in a line: TRPC6 potentiation by TRPC4 potentiator hits, confirmation, selectivity assay for TRPC4 potentiator project, HEK293 cells, membrane potential dye, duplicate (AID 434952;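 active means compound raising the membrane signal above positive-control mean plus 3 SD in both repeats, and a primary screen hit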). To be noted: HEK293 TRPC6, membrane potential dye fluorescence, at 10 µM, maximal acetylcholine added after compound; active compounds read high.
Assay [11] concerns the target Short transient receptor potential channel 4 (Mus musculus) (UniProt Q9QUQ5). Description: calcium flux activators in TRPC4/5HT1a cells, counter-screen for TRPC4 activator project, cell-based, second counter screen, HEK293 TRPC4/5HT1a, Fluo-4 (AID 434977;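 active means calcium signal rise above buffer-control mean plus 5 SD in both duplicates, and also a hit in the primary screen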;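 on activation: plate controls were assay buffer for no effect and maximal serotonin response for full effect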). To be noted: Fluo-4 calcium flux, at 10 µM; active compounds read high.
Assay [12] in a line: calcium flux inhibitors in TRPC4/5HT1a cells, confirmation, counter-screen for TRPC4 inhibitor project, cell-based, second counter screen, HEK293 TRPC4/5HT1a, Fluo-4 (AID 434978;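 active means primary screen active whose calcium signal fell more than 3 SD beyond the full-serotonin control mean in both duplicate plates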;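 on outcome: serotonin given first at submaximal then at maximal dose after compound preincubation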). To be noted: Fluo-4 calcium flux, at 10 µM, serotonin added to trigger calcium flux; active compounds read high.
Assay [13] has as its system TRPC4 (mouse), co-expressed with 5HT1a in HEK293. Description: calcium flux potentiators in TRPC4/5HT1a cells, confirmation, counter-screen for TRPC4 potentiator project, cell-based, second counter screen, HEK293 TRPC4/5HT1a, Fluo-4 (AID 434979;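 active means signal rise over 3 SD above mean of control wells given weak agonist, in both repeats and first screen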). To be noted: Fluo-4 calcium flux, at 10 µM, serotonin added at its EC20 dose; active compounds read high.
Assay [14] can be described thus: calcium flux activation in mu-opioid HEK293 cells, confirmation, counter-screen for TRPC4 activator project, cell-based, HEK293 mu-opioid receptor line (AID 449723).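 Further: counter screen cells carry the mu-opioid receptor alone and lack TRPC4.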 To be noted: Fluo-4 calcium fluorescence, at 10 µM; active compounds read high.
The nature of assay [15]: calcium flux enhancement in mu-opioid HEK293 cells, confirmation, counter-screen for TRPC4 allosteric potentiator project, cell-based, HEK293 mu-opioid receptor line (AID 449724;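 active means calcium signal rise more than 3 SD above the low-dose agonist control mean, in both duplicate plates and the primary screen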). To be noted: Fluo-4 calcium flux, at 10 µM, compound added before EC20 DAMGO stimulus; active compounds read high.
In assay [16] the target is Short transient receptor potential channel 4 (Mus musculus) (UniProt Q9QUQ5). The experiment in a line: mouse TRPC4 membrane potential modulation by TRPC6 hits, confirmation, selectivity assay for TRPC6 inhibitor project, cell-based, second specificity screen, HEK293 TRPC4/mu-opioid (AID 2776;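 active means compounds whose fluorescence signal differed from control wells by over 3 SD, either direction, in both duplicate plates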). To be noted: HEK293 TRPC4/MOR, membrane potential dye fluorescence, at 10 µM, channel activated by saturating DAMGO dose; active compounds read high.
Chain of Short transient receptor potential channel 4 (Mus musculus) (Q9QUQ5 whole entry, looked up): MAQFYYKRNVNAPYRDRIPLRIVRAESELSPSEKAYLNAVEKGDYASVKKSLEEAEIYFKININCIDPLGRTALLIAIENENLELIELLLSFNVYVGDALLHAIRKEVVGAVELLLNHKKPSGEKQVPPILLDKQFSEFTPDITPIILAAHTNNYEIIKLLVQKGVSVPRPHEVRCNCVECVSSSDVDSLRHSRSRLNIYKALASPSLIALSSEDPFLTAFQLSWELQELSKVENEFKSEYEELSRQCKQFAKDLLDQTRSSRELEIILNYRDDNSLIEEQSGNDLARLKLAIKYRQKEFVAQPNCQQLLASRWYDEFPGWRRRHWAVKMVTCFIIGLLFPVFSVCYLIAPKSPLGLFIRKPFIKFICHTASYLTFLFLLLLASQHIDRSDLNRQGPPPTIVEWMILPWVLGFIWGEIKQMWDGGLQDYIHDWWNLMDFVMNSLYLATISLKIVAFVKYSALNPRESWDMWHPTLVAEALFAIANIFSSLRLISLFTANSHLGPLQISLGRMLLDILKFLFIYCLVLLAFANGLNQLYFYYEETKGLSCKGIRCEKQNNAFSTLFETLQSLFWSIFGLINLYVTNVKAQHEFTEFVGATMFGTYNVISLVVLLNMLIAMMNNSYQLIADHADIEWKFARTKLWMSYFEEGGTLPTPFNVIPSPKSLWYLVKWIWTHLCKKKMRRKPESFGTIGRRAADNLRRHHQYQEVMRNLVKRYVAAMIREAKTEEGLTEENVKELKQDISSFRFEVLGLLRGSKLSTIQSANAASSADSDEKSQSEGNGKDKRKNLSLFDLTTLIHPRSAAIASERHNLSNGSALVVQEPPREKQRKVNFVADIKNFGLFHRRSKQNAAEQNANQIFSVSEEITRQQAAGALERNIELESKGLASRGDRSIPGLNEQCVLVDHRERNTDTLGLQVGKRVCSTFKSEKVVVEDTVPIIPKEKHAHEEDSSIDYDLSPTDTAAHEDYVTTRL

Assay [17] relates to transient receptor potential cation channel C4 (TRPC4), mouse. The experiment in a line: mouse TRPC4 modulation by TRPC6 hits, confirmation, selectivity assay for TRPC6 inhibitor project, cell-based, HEK293 TRPC4/mu-opioid, membrane potential dye (AID 2777;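 active means rise or fall in signal beyond 3 SD of buffer-only wells in both replicate plates, either sign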;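 further: integrated kinetic ratio of fluorescence range over baseline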). To be noted: membrane potential fluorescence, at 10 µM.
The nature of assay [18]: nonspecific membrane potential effects, parental HEK293, confirmation, counter-screen for TRPC6 inhibitor project, cell-based, second counter screen (AID 2779;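 active means membrane potential signal moving either way by over 3 SD of the maximum-effect control, in both duplicate plates, meaning non-specific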). To be noted: parental HEK293 membrane potential dye fluorescence; at 10 µM; maximal acetylcholine challenge after compound addition.
Assay [19] in a line: membrane potential modulation in parental HEK293, confirmation, counter-screen for TRPC6 inhibitor project, cell-based (AID 2780;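 active means membrane potential signal shifting up or down by more than 3 SD of buffer-only wells, on both duplicate plates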;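 on membrane potential signal change: plate controls were buffer EC0 wells for no effect and acetylcholine ECmax wells for full effect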). To be noted: parental HEK293 membrane potential dye fluorescence; at 10 µM. In general terms: Counterscreens check selectivity or assay interference.
The target of assay [20] is Short transient receptor potential channel 6 (Mus musculus) (UniProt Q61143). Description: mouse TRPC6 channel inhibitors, confirmation, HEK293 cells, membrane potential dye, duplicate (AID 488960;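 active means fluorescence ratio falls more than 5 SD below the full-stimulation control mean, in both duplicate runs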;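 on inhibition: integrated fluorescence ratio of peak minus minimum over baseline after agonist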). To be noted: ACh-evoked depolarization, at 10 µM; active compounds read high.
Chain of Short transient receptor potential channel 6 (Mus musculus) (Q61143 whole entry, looked up): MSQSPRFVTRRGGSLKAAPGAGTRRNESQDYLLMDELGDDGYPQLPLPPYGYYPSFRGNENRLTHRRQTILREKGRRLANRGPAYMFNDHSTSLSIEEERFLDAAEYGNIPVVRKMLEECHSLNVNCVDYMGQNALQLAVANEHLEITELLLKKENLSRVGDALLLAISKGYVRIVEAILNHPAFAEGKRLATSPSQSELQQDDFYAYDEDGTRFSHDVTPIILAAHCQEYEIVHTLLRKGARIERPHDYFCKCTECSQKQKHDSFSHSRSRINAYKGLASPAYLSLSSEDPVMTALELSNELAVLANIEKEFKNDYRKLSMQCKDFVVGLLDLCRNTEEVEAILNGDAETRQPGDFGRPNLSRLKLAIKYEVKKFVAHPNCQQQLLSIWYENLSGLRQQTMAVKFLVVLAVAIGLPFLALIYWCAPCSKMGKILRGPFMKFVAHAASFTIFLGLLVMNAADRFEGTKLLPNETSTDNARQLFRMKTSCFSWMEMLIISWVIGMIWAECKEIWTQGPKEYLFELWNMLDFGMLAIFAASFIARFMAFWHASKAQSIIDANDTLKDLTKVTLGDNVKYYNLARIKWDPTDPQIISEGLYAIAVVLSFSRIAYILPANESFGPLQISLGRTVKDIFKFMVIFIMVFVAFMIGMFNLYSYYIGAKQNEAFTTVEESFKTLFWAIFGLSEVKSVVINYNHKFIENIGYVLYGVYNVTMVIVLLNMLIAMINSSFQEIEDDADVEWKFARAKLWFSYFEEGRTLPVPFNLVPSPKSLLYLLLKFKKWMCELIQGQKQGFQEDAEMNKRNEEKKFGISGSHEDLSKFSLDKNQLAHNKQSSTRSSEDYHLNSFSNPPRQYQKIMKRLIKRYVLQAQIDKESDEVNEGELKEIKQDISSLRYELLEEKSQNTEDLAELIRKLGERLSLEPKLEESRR

For some of these results: Measured potencies and affinities stand elsewhere. The list shows a part of the results. Calls of active or inactive are those of the source.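 How the source made its calls, unless noted: active means hit in primary screen, with calcium signal over 5 SD above buffer well mean in both duplicates; inactive means the rest.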

With `COc1ccc2nc(NS(=O)(=O)c3ccc(NC(C)=O)cc3)sc2c1`, the outcome in assay [1], in [2], in [3], in [4], in assay [6] and in assay [7] was inactive. The call in assay [8], in assay [10], in assay [11], in assay [12], in [13] and in [14] was inactive. In [15], the outcome was inactive. Also, the inhibition in [5] was 73% (active). Also, the activation in assay [9] is 37.5% (active).

For the compound `CN(C)C(CNC(=O)c1ccc2c(c1)S(=O)(=O)c1ccccc1C2=O)c1ccco1` (stereo not given), the activation is 142% (active) in assay [1] and 42.8% (active) in assay [11]. In addition, the outcome in assay [2], in assay [3], in assay [4], in assay [6], in assay [7] and in assay [8] was inactive. Moreover, the result in [9], in assay [10], in assay [13], in assay [14] and in assay [15] was inactive. In addition, the inhibition is 67% (active) in [5] and 29.5% (active) in assay [12].

In the case of `Cc1ccc(COn2c(-c3ccc(Cl)cc3Cl)nc3ncccc32)cc1`, the outcome in [1], in assay [2], in assay [3], in assay [4], in assay [5] and in assay [6] was inactive. The result in assay [7], in assay [8], in assay [10], in assay [11], in [12] and in assay [13] was inactive. Also, the result in assay [14] and in assay [15] was inactive. The activation in assay [9] is 46% (active).

Turning to `Cc1ccccc1OCC(O)Cn1c(=N)n(Cc2ccccc2)c2ccccc21` (stereo not given), the activation in assay [1] is 70% (active); in assay [9], 52.5% (active); in [11] it was 9.48% (active); in assay [14] it was 18.7% (active). Moreover, the result in [2], in assay [3], in assay [4], in assay [6], in [7] and in [10] was inactive. Moreover, the outcome in assay [13] and in assay [15] was inactive. For the same compound, the values for the inhibition in assay [5], in assay [8] and in assay [12] were 84% (active), 39.5% (active) and 38% (active), respectively.

As to `CC1CCCN(CCOCCOc2ccccc2-c2ccccc2)C1` (stereo not given), the outcome in assay [1], in [2], in assay [3], in assay [4], in assay [7] and in assay [8] was inactive. In addition, the outcome in [10], in assay [11], in assay [13], in assay [14] and in assay [15] was inactive. Further, the inhibition in assay [5] is 90% (active); in assay [6] it was 53% (active); in [12], 30.7% (active). The activation in [9] is 82% (active).

Consider `Cc1ccc(S(=O)(=O)NCCC(=O)NCC(c2ccco2)N2CCCCC2)cc1C` (stereo not given), for which the activation in assay [1] is 82% (active); in assay [9], 37% (active). The outcome in [2], in assay [3], in [4], in [5], in assay [7] and in assay [8] was inactive. For the same compound, the result in assay [10], in [11], in assay [12], in assay [13], in assay [14] and in assay [15] was inactive. In assay [6], the inhibition is 80% (active).

Regarding `COc1ccc(/C=C/C(=O)Nc2ccccc2C(=O)NCC(c2ccc(OC)cc2)N(C)C)cc1` (stereo not given), the result in [1], in assay [2], in assay [3], in assay [4], in assay [7] and in [8] was inactive. Besides, the result in assay [9], in assay [10], in assay [11], in assay [12], in assay [13] and in assay [14] was inactive. For the same compound, the outcome in assay [15] was inactive. The inhibition is 101% (active) in [5] and 81% (active) in assay [6].

For the compound `O=C(N/N=C/c1cccnc1)c1ccccc1OCc1ccc(Cl)cc1`, the result in [1], in assay [2], in assay [3], in assay [4], in assay [7] and in [8] was inactive. In addition, the compound was called inactive in assay [9], in [10], in assay [11], in assay [13], in assay [14] and in assay [15]. Moreover, the inhibition in assay [5] was 98% (active); in assay [6] it was 48% (active); in assay [12], 42.7% (active).

With `CCCc1cc(=S)n2c([nH]c3ccccc32)c1C#N`, the compound was classed as inactive in [16] and in assay [18]. Besides, the activity change, negative = inhibition in [17] is 33.6% (active). The membrane potential signal change in assay [19] is 22.1% (active). For the same compound, the inhibition in assay [20] was 51.5% (active).

As for `COc1ccc(CC(=O)Nc2sc(Cc3ccccc3)c(C)c2C(N)=O)cc1`, the result in assay [16], in [17], in [18], in [19] and in [20] was inactive.
